Drawing on the supplement of paper PMC10127200, this text covers Euclidean distance for 35 compounds.

Structures can show the parent of a compound that is named as a salt.

In the experiment the test system is DU145. Description: Euclidean distance of Cell Painting phenotypic profile (signed KS, 77 features) to DMSO centroid (dimensionless distance); 5 or 10 uM (library dependent); higher = stronger phenotypic change vs DMSO (phenoactivity). Conditions: 48 h. The method, boiled down: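 Five cancer lines and a healthy fibroblast line received library compounds at 10 or 5 uM (library-dependent, 0.1% DMSO final) for 48 h. Stained cells were imaged confocally at 20X (9 fields/well). Harmony extracted 77 features, each scored as a signed Kolmogorov-Smirnov statistic against same-plate vehicle wells. Profiles were plate-position corrected, correlation-weighted and replicate-averaged at the top dose. Phenoactivity is the Euclidean distance from each profile to the median vehicle profile.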
`CNC1CCCN(c2c(F)cc3c(=O)c(C(=O)O)cn(C4CC4)c3c2OC)C1` (stereo not given) [Balofloxacin Dihydrate] registered an Euclidean distance of 0.831. Then `OCCN1CCN(CCCN2c3ccccc3Sc3ccc(C(F)(F)F)cc32)CC1` [Fluphenazine dihydrochloride], with 1.87. Compound `O=C(O)CCCCC(CCSCc1ccccc1)SCc1ccccc1` (stereo not given) had an Euclidean distance of 1.09. Compound `CCOC(=O)Nc1ccc(NCc2ccc(F)cc2)nc1N` [Flupirtine maleate] showed an Euclidean distance of 1.53.

In turn, `N=C(N)NC(=N)N1CCOCC1` [Moroxydine HCl] returned an Euclidean distance of 1.25. Then `O=C(Nc1c(Cl)cncc1Cl)c1ccc(OC(F)F)c(OCC2CC2)c1` [Roflumilast], with 0.92; and `C[N+](C)(C)NCCC(=O)[O-]` [Mildronate], with 1.05; and `CCN(CC)Cc1ccc2cc(COC(=O)Nc3ccc(C(=O)NO)cc3)ccc2c1` [Givinostat (ITF2357)], with 2.88. The figure for `CCN(CC)CCCC(C)Nc1c2ccc(Cl)cc2nc2ccc(OC)cc12` (stereo not given) [Quinacrine Dihydrochloride Dihydrate] is 4.71; for `CC/C(=C(/CC)c1ccc(O)cc1)c1ccc(O)cc1` [Diethylstilbestrol] it is 0.96; for `CO/N=C(\C(=O)N[C@@H]1C(=O)N2C(C(=O)O)=C(CSc3nc(=O)c(O)nn3C)CS[C@H]12)c1csc(N)n1` [Ceftriaxone Sodium Trihydrate] it is 1.23. In turn, `CCN(CC)C(=O)/C(C#N)=C/c1cc(O)c(O)c([N+](=O)[O-])c1` [Entacapone] returned an Euclidean distance of 0.513. Regarding `C[C@H]1COc2c(C3(N)CC3)c(F)cc3c(=O)c(C(=O)O)cn1c23` [Pazufloxacin mesylate], the Euclidean distance came to 0.975. Regarding `O=C(O)c1ccccc1C(=O)Nc1ccc(S(=O)(=O)Nc2nccs2)cc1` [Phthalylsulfathiazole], the Euclidean distance was determined as 0.914.

In turn, `OCCOc1ccc(/C(=C(/CCCl)c2ccccc2)c2ccccc2)cc1` [Ospemifene] yielded an Euclidean distance of 0.819. Then `CN1C2CCCC1CC(NC(=O)c1nn(C)c3ccccc13)C2` (stereo not given) [Granisetron], with 0.646. The figure for `CC1=Nc2ccc(Cl)cc2S(=O)(=O)N1` [Diazoxide] is 1.19; for `Cn1cc(/C=C/C(=O)c2cccc(F)c2)cc1/C=C/C(=O)NO` it is 0.756; for `CCCc1nc(C)c2c(=O)nc(-c3cc(S(=O)(=O)N4CCN(CC)CC4)ccc3OCC)[nH]n12` [Vardenafil HCl Trihydrate] it is 1.26. For the compound `COc1ccc(S(=O)(=O)N(C(C)=O)c2ccccc2/C=C/c2cc[n+]([O-])cc2)cc1`, the Euclidean distance came to 4.01. The compound `O=C(CCCCCCNC(=O)c1cnc(N(c2ccccc2)c2ccccc2Cl)nc1)NO` [Citarinostat (ACY-241)] displayed an Euclidean distance of 2.16. The figure for `CC[C@@H](Nc1c(Nc2cccc(C(=O)N(C)C)c2O)c(=O)c1=O)c1ccc(C)o1` is 0.995; for `CC(C)[C@H](C(=O)Nc1ccc(C(=O)NO)cc1)c1ccccc1` it is 3.1. The figure for `Nc1cccc2c1C(=O)N(C1CCC(=O)NC1=O)C2=O` (stereo not given) [Pomalidomide] is 0.704; for `Nc1nc(N)c2nc(-c3cccc(O)c3)cnc2n1` it is 1.28. Then `CC(=O)OCC1=C(C(=O)O)N2C(=O)[C@@H](NC(=O)Cc3cccs3)[C@H]2SC1` [Cephalothin], with 0.824; and `COc1ccc(-c2ccc3c(N4CCOCC4)nc(N4C[C@@H](C)O[C@@H](C)C4)nc3n2)cc1CO`, with 1.96; and `OC(CCCN1CCCCC1)(c1ccccc1)c1ccccc1` [Diphenidol HCl], with 0.884. `C[C@H]1COc2c(N3CCN(C)CC3)c(F)cc3c(=O)c(C(=O)O)cn1c23` [Levofloxacin hydrate]: the Euclidean distance was 1.07.

Turning to `CC1=C(C(=O)OC(C)C)C(c2cccc([N+](=O)[O-])c2)C(C(=O)OC2CN(C(c3ccccc3)c3ccccc3)C2)=C(N)N1` (stereo not given) [Azelnidipine], the Euclidean distance came to 1.12. Then `C=C1/C(=C\C=C2/CCC[C@]3(C)[C@@H]([C@H](C)CCCC(C)(C)O)CC[C@@H]23)C[C@@H](O)C[C@@H]1O` [Calcitriol], with 1.24; and `O=C(O)/C=C/c1ccc(O)c(O)c1` [Caffeic Acid], with 1.61; and `CC[C@H]1[C@@H](O)[C@@H]2[C@H](CC[C@]3(C)[C@@H]([C@H](C)CCC(=O)O)CC[C@@H]23)[C@@]2(C)CC[C@@H](O)C[C@@H]12` [Obeticholic Acid], with 0.878. The figure for `CCCN1CCCC[C@H]1C(=O)Nc1c(C)cccc1C` [Ropivacaine] is 0.902; for `CCN(CC)CCOC(=O)C1(C2CCCCC2)CCCCC1` [Dicyclomine HCl] it is 1.39.
